Our source for the residual activity values is ChEMBL document CHEMBL2218924, “A broad activity screen in support of a chemogenomic map for kinase signalling research and drug discovery” (Biochem J, 2013).

Test [1] concerns the target MAP kinase-activated protein kinase 2 (Homo sapiens) (UniProt P49137). The following applies: at 10 µM.
In test [2] the target is Serine/threonine-protein kinase MARK1 (Homo sapiens) (UniProt Q9P0L2). The settings on record: at 1 µM.
For test [3] the target is unchanged. The settings on record: at 10 µM.
Test [4] addresses Maternal embryonic leucine zipper kinase (Homo sapiens) (UniProt Q14680). The following applies: at 1 µM.
Test [5] has the same target. The following applies: at 10 µM.
For test [6], the target named is Misshapen-like kinase 1 (Homo sapiens) (UniProt Q8N4C8). The settings on record: at 1 µM.
For test [7] the target is unchanged. The settings on record: at 10 µM.
Test [8] concerns the target T1, Dual specificity mitogen-activated protein kinase kinase 6 (Homo sapiens) (UniProt P52564).
T1 sequence (whole entry): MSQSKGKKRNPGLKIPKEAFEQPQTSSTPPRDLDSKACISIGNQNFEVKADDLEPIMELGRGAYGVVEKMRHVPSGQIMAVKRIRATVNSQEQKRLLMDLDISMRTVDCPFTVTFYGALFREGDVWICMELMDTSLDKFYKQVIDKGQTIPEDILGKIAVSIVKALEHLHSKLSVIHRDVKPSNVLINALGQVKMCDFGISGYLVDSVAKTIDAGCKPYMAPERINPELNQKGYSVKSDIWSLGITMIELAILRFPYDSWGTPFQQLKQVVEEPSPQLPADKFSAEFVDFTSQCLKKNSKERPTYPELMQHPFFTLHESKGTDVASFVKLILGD
The following applies: at 1 µM.

Test [9] deals with T1, Dual specificity mitogen-activated protein kinase kinase 6 (Homo sapiens). The settings on record: at 10 µM.
The target of test [10] is T2, Dual specificity mitogen-activated protein kinase kinase 7 (Homo sapiens) (UniProt O14733).
T2 sequence (whole entry): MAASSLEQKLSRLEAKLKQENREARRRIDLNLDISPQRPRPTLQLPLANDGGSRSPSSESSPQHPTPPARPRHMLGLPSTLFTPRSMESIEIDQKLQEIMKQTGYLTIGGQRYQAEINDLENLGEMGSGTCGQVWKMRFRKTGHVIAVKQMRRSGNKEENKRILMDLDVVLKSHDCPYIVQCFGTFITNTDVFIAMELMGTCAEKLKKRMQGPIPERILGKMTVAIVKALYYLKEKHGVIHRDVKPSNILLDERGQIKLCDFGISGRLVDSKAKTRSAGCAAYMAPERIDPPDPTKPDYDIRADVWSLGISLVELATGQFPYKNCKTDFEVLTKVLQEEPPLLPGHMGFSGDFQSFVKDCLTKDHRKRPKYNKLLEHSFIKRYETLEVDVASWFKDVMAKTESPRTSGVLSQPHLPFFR
The following applies: at 1 µM.

Test [11] deals with Myosin light chain kinase, smooth muscle (Homo sapiens) (UniProt Q15746). The settings on record: at 1 µM.
Test [12] shares this target. The following applies: at 10 µM.
Test [13] has as its target Mitogen-activated protein kinase kinase kinase 9 (Homo sapiens) (UniProt P80192). The following applies: at 1 µM.
For test [14] the target is unchanged. The settings on record: at 10 µM.
Test [15] deals with Serine/threonine-protein kinase MRCK alpha (Homo sapiens) (UniProt Q5VT25). The settings on record: at 1 µM.
Test [16] has the same target. The settings on record: at 10 µM.
Test [17] addresses MAP kinase-activated protein kinase 3 (Homo sapiens) (UniProt Q16644). The settings on record: at 10 µM.
Test [18] concerns the target Dual specificity mitogen-activated protein kinase kinase 1 (Homo sapiens) (UniProt Q02750). The following applies: at 1 µM.
Test [19] has the same target. The following applies: at 10 µM.
The target of test [20] is T2, Dual specificity mitogen-activated protein kinase kinase 7 (Homo sapiens). The following applies: at 10 µM.

Chain of MAP kinase-activated protein kinase 3 (Homo sapiens) (Q16644 whole entry, looked up): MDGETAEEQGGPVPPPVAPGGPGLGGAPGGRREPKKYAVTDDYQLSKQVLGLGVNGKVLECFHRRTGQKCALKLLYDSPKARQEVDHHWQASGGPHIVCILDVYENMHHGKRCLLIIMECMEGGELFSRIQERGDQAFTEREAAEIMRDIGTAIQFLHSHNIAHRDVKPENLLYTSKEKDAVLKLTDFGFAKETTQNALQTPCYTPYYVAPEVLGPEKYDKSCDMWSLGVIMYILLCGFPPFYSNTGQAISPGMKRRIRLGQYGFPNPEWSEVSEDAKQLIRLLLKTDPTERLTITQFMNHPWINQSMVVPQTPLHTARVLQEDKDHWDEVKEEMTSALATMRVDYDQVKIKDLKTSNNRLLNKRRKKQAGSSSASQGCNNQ
Chain of MAP kinase-activated protein kinase 2 (Homo sapiens) (P49137 whole entry, looked up): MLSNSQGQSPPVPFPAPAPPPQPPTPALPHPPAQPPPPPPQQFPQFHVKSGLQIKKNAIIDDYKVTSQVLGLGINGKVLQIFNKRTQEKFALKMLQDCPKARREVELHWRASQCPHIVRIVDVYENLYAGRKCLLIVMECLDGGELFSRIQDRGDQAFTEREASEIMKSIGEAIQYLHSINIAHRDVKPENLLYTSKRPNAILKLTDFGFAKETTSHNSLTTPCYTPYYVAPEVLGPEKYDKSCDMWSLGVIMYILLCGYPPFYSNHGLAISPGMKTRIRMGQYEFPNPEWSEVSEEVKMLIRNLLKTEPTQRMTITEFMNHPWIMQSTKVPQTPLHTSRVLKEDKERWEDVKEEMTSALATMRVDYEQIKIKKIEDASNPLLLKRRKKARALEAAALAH
Chain of Myosin light chain kinase, smooth muscle (Homo sapiens) (Q15746 whole entry): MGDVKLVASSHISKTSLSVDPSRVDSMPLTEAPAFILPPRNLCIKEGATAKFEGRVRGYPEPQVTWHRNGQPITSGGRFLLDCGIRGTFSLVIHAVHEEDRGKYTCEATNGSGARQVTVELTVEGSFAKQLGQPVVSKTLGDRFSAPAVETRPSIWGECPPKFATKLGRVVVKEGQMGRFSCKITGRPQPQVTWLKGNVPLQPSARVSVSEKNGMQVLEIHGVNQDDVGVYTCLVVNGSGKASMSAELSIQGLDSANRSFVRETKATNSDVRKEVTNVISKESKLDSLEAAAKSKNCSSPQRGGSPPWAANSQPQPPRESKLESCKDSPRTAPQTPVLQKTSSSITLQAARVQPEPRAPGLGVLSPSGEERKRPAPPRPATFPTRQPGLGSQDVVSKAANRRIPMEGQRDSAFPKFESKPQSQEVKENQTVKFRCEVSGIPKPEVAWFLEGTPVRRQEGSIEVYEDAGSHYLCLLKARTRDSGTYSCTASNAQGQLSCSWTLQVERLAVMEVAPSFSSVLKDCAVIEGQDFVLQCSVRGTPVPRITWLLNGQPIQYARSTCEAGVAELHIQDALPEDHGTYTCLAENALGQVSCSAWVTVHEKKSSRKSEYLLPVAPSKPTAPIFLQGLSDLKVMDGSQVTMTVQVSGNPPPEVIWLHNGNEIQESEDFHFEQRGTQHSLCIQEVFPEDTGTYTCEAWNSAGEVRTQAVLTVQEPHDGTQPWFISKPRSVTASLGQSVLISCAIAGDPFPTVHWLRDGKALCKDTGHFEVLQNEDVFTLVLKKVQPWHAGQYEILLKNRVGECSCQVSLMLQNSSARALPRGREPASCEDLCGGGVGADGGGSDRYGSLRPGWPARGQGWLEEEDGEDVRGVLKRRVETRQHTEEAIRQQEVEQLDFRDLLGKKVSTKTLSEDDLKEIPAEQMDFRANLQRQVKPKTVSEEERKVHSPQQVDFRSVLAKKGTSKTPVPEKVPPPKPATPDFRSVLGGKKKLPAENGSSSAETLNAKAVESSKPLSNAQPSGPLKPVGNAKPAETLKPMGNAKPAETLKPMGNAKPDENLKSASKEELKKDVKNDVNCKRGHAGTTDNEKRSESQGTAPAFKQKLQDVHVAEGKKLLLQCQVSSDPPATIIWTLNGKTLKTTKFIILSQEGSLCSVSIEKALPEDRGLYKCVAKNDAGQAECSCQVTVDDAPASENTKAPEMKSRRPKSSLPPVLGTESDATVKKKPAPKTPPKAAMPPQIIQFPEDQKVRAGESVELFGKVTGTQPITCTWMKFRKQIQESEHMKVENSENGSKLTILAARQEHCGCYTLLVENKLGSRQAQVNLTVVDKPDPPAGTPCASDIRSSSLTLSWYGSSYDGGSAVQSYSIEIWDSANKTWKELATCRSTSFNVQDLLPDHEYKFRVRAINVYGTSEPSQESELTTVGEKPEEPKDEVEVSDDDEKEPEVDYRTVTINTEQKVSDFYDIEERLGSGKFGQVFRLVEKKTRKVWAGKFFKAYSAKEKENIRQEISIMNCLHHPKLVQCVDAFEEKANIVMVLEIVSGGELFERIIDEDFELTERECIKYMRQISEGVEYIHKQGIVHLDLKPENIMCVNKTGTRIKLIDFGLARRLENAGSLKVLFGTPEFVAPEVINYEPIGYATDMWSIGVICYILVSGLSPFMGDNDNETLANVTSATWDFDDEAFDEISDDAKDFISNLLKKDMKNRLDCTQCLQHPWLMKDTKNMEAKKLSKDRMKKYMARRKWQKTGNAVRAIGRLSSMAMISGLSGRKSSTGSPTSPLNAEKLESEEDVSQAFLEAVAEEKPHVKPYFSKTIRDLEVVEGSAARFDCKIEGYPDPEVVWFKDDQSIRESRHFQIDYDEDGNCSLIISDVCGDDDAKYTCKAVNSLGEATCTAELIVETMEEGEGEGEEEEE
Chain of Mitogen-activated protein kinase kinase kinase 9 (Homo sapiens) (P80192 whole entry, looked up): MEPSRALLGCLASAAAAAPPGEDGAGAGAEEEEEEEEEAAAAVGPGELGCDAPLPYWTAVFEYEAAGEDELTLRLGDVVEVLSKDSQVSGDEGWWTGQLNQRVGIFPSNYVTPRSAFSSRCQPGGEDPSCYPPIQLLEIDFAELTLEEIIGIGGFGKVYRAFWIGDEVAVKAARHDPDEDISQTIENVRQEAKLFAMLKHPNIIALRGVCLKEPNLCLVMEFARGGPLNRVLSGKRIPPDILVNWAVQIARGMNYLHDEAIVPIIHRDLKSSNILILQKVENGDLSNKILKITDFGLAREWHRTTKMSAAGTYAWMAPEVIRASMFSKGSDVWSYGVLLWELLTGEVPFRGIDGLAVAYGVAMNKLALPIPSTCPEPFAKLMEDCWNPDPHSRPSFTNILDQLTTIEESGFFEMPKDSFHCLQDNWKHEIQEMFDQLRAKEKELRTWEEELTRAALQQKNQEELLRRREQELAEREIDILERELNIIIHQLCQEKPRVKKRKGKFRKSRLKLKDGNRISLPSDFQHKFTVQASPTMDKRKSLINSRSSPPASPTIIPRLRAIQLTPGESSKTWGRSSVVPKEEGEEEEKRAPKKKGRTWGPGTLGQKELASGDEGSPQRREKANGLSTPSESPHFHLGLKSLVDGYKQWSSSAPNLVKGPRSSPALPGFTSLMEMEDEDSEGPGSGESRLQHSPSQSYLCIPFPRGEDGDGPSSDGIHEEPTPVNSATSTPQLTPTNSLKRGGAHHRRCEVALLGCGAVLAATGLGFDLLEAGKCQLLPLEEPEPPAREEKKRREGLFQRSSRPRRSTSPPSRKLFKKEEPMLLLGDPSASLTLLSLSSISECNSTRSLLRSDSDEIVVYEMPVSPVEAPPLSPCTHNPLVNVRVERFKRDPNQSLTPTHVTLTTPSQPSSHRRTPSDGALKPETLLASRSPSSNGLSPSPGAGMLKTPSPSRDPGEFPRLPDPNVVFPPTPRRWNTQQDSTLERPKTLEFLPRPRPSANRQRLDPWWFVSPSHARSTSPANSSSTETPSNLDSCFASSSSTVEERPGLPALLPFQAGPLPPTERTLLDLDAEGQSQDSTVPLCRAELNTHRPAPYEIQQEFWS
Chain of Dual specificity mitogen-activated protein kinase kinase 1 (Homo sapiens) (Q02750 whole entry): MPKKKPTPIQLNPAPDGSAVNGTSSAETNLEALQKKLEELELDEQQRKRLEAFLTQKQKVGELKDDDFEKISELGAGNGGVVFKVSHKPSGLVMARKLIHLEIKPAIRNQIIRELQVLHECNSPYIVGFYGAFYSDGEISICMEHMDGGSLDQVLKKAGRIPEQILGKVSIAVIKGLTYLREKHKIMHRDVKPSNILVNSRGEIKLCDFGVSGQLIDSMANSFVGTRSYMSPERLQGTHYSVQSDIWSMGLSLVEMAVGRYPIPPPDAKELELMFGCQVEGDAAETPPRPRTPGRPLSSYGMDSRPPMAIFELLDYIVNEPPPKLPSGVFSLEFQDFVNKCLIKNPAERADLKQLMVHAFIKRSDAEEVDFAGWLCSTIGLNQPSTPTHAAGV
Chain of Maternal embryonic leucine zipper kinase (Homo sapiens) (Q14680 whole entry, looked up): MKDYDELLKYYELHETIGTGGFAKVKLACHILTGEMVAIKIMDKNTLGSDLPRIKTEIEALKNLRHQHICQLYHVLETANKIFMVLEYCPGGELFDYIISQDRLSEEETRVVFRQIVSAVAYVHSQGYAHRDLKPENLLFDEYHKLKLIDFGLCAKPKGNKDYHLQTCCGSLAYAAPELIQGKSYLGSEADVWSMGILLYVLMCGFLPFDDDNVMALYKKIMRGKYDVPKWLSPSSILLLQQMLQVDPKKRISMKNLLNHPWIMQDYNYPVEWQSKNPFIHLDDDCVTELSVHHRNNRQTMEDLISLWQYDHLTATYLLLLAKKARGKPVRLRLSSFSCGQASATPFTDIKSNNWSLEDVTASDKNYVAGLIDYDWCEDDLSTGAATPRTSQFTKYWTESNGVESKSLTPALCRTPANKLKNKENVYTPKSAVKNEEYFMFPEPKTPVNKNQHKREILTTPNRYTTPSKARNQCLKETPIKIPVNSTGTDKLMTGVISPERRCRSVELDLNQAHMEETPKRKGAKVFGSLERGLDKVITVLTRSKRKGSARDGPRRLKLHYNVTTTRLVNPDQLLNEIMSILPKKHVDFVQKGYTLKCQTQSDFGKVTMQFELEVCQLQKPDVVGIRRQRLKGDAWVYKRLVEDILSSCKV

For `N#CC(C#N)=C(N)/C(C#N)=C/c1ccc(O)cc1`, the residual activity came to 87% in test [1]; 89% in test [2]; 75% in [3]; 70% in test [4]; 78% in [5]; 89% in test [6]. The residual activity turned out to be 88% in test [7]; 91% in test [8]; 99% in test [9]; 94% in [10]; 68% in test [11]; 85% in [12]. In addition, the residual activity amounted to 99% in [13], 97% in [14], 90% in test [15] and 76% in test [16].
For the compound `Cc1ccc(S(=O)(=O)/C=C/C#N)cc1`, the residual activity in test [1] is 74%; in test [17], 85%; in test [2] it was 90%; in [3] it was 89%; in test [18], 105%; in test [19] it was 95%. Moreover, the residual activity in test [4] was 96%; in test [5], 100%; in test [6], 111%; in test [7], 104%; in [8], 124%; in test [9] it was 94%. Besides, the residual activity came out at 93% in test [10]; 77% in test [20]; 95% in [11]; 85% in test [12]; 97% in [13]; 97% in [14]. The figures for the residual activity in test [15] and in [16] were 86% and 95%, respectively.
Regarding `Nc1cccc(-c2cc3c(Oc4cccc(O)c4)ncnc3[nH]2)c1`, the residual activity in [1] amounted to 82%; in test [2] it was 51%; in test [3] it was 11%; in [18], 94%; in [19] it was 102%; in test [4] it was 73%. Moreover, the residual activity in test [5] stood at 29%; in [6], 41%; in test [7], 7%; in test [8], 74%; in [9], 20%; in test [10] it was 80%. The residual activity in [20] was 70%; in test [11], 85%; in [12], 25%; in [13], 7%; in [14], 1%; in test [15] it was 123%.
In the case of `Cn1nc2c3c(cccc31)C(=O)c1ccccc1-2`, the residual activity in [1] amounted to 73%; in test [17], 66%; in [2] it was 76%; in test [3], 62%; in test [18], 95%; in test [19], 91%. Moreover, the residual activity stood at 67% in test [4]; 59% in [5]; 93% in [6]; 80% in test [7]; 70% in test [9]; 84% in [10]. Further, the residual activity in [20] is 53%; in [11] it was 65%; in test [12], 49%; in test [13] it was 74%; in test [14], 28%; in [15], 108%. Further, in test [16], the residual activity is 99%.
With `CCN(CC)C(=O)c1ccc(Nc2nc(OCC3CCCCC3)c3nc[nH]c3n2)cc1`, the residual activity in test [1] was 39%; in test [17], 69%; in test [2], 60%; in test [3] it was 17%; in test [18], 48%; in test [19] it was 48%. Moreover, the residual activity in test [4] worked out at 40%; in [5] it was 3%; in [6], 94%; in [7] it was 63%; in test [8], 75%; in test [9], 41%. For the same compound, the residual activity in [10] was found to be 56%; in [20], 16%; in [13] it was 2%; in test [14], 1%; in test [15], 99%; in test [16], 73%.
`O=c1cc(-c2cccc3c2Sc2ccccc2S3)oc(N2CCOCC2)c1`: the residual activity amounted to 85% in [1]; 79% in test [17]; 104% in [2]; 96% in test [3]; 111% in test [18]; 104% in test [19]. Further, the residual activity in test [4] came to 93%; in [5], 90%; in test [6], 111%; in [7] it was 100%; in test [8], 113%; in test [9], 78%. Besides, the residual activity in test [10] worked out at 106%; in [20], 82%; in [11], 114%; in test [12], 69%; in test [13], 103%; in [14] it was 96%. Moreover, the results for the residual activity in test [15] and in test [16] were 110% and 112%, respectively.
For the compound `O=C(O)c1ccc2c3c1cccc3c(=O)n1c3ccccc3nc21`, the residual activity in test [1] amounted to 95%; in test [17] it was 106%; in test [2], 81%; in test [3], 35%; in [18], 94%; in [19] it was 97%. The residual activity in [4] was found to be 91%; in test [5] it was 53%; in test [7], 5%; in [8] it was 92%; in test [9], 64%; in [10] it was 87%. Further, the residual activity in test [20] is 46%; in [11] it was 88%; in [12], 35%; in [13], 33%; in test [14] it was 5%; in test [15], 107%. Besides, the residual activity in test [16] turned out to be 115%.
With `C[C@@H](N)[C@H]1CC[C@H](C(=O)Nc2ccncc2)CC1`, the residual activity in [1] was determined as 82%; in test [17] it was 85%; in test [2], 95%; in test [18] it was 104%; in test [19], 106%; in test [4] it was 105%. For the same compound, the residual activity turned out to be 87% in [5]; 99% in [6]; 108% in test [7]; 101% in test [8]; 99% in test [9]; 107% in test [10]. Further, the residual activity in test [20] was 121%; in [13] it was 105%; in test [14] it was 101%; in test [15], 98%; in test [16] it was 84%.
